Test results taken from PubChem BioAssay (NCATS).
Inconclusive results are not listed. Activity calls are given as the source filed them. Calls follow the shape of the dose curve; as a rule, active = well fitted curve in the direction sought with a large enough effect; inconclusive = small, poorly fitted or top-dose-only effect, or another doubt; inactive = no such curve, though single readings can be large; an effect the other way counts as inactive or inconclusive.

What was measured:
[1] = qHTS of pediatric cancer cell lines to identify multiple opportunities for drug repurposing: Confirmatory screen for MG 63 (6-TG R) cells (AID 1347119); also: nearly all actives have a fitted effect of over 55% in size; also: potency is read from the fitted curve at half-maximal effect
In short: (§1)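 Cells (500-1,000/well) in growth media were settled 5 h at 37 degrees C, then given compounds for 48 h. Viability was read as CellTiter-Glo luminescence. Primary runs used MIPE at 11 points (0.78 nM-46 µM) and NPC at 8 points (0.59 nM-46 µM); follow-ups used 11 points.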

[2] = qHTS of pediatric cancer cell lines to identify multiple opportunities for drug repurposing: Confirmatory screen for control Hh wild type fibroblast cells (AID 1347121); also: nearly all actives have a fitted effect of over 70% in size; also: potency is read from the fitted curve at half-maximal effect
In short: as §1

[3] = qHTS of pediatric cancer cell lines to identify multiple opportunities for drug repurposing: Confirmatory screen for U-2 OS cells (AID 1347122); also: nearly all actives have a fitted effect of over 65% in size; also: potency is read from the fitted curve at half-maximal effect
In short: as §1

[4] = qHTS of pediatric cancer cell lines to identify multiple opportunities for drug repurposing: Confirmatory screen for Rh41 cells (AID 1347123);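 also: 48 h compound exposure; nearly all actives have a fitted effect of over 60% in size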; also: potency is read from the fitted curve at half-maximal effect
In short: as §1

[5] = qHTS of pediatric cancer cell lines to identify multiple opportunities for drug repurposing: Confirmatory screen for RD cells (AID 1347124);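 also: cells exposed to compound for 48 h before viability readout; nearly all actives have a fitted effect of over 65% in size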; also: potency is read from the fitted curve at half-maximal effect
In short: as §1

[6] = qHTS of pediatric cancer cell lines to identify multiple opportunities for drug repurposing: Confirmatory screen for Rh30 cells (AID 1347126); also: nearly all actives have a fitted effect of over 55% in size; also: potency is read from the fitted curve at half-maximal effect
In short: as §1

[7] = qHTS of pediatric cancer cell lines to identify multiple opportunities for drug repurposing: Confirmatory screen for SK-N-SH cells (AID 1347129);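 also: cells exposed to compound for 48 h before viability read; nearly all actives have a fitted effect of over 60% in size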
In short: as §1

[8] = qHTS of pediatric cancer cell lines to identify multiple opportunities for drug repurposing: Confirmatory screen for Saos-2 cells (AID 1347127); also: nearly all actives have a fitted effect of over 60% in size
In short: as §1

[9] = qHTS of pediatric cancer cell lines to identify multiple opportunities for drug repurposing: Confirmatory screen for OHS-50 cells (AID 1347128);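 also: compound exposure lasted 48 h at 37 degrees C; nearly all actives have a fitted effect of over 55% in size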
In short: as §1

Measured: Potency

O=[N+]([O-])c1c(Cl)c(Cl)cc(Cl)c1Cl
not listed: [8] | [9]
inactive: all other assays above

CC(C)N[C@@H]1CCn2c(=O)[nH]c3cccc(c32)[C@@H]1O
inactive: all assays above

CS(=O)(=O)c1ccc(C(=O)C2C(=O)CCCC2=O)c([N+](=O)[O-])c1
inactive: all assays above

CCCN1CCO[C@@H]2c3cc(O)ccc3OC[C@@H]21
active: [6] 8.27 µM
not listed: [8] | [9]
inactive: all other assays above

C[C@]12Cc3cn[nH]c3C[C@@H]1CC[C@@H]1[C@H]2CC[C@@]2(C)[C@H]1CC[C@]2(C)O
not listed: [5] | [6] | [8]
inactive: all other assays above

CC[C@H]1C=CC=CC[C@@H](C)[C@H](O)[C@@](C)(O)C(=O)[C@@H](C)[C@H](O)[C@@H](C)C(=O)[C@@H](C)[C@H](O)[C@@H](C)C=CC(=O)O[C@@H]2[C@@H](C)[C@H](CC1)O[C@]1(CC[C@H](C)[C@H](C[C@@H](C)O)O1)[C@H]2C
inactive: [9]
active: [1] 0.117 µM | [2] 0.117 µM | [3] 0.0046 µM | [5] 4.14 µM

COc1ccc(C(=O)c2c(C)n(CCN3CCOCC3)c3cc(I)ccc23)cc1
inactive: [2] | [7]
active: [1] 14.7 µM | [3] 16.5 µM | [4] 9.27 µM
